This is a sample that favours compounds with a hit; in the whole collection about 11% have one here.
Pf growth 48h – inhibits P. falciparum growth in the first generation, 48 h. P. falciparum luciferase growth in erythrocytes, 48 h. Potency, µM (titrated, usually from 28.7 µM), without a hit: at the highest dose activity change, negative = inhibition, hits mostly inhibitors. actives 5.9% (n = 310,000); note: % is set by controls: 0 for no effect and ±100 for the full control effect
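First compound was added to culture medium, then infected red cells at 0.1% parasitemia and 2% hematocrit (final). After incubation at 37 C under 5% CO2, luciferase detection reagent was dispensed and light output recorded.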
Pf growth 96h – P. falciparum growth inhibition at 96 hours. P. falciparum luciferase reporter growth, 96 h. Potency, µM (highest dose often 28.7 µM), for the others: top-dose activity change, negative = inhibition, hits mostly inhibitors. actives 6.9% (n = 320,000). AID 504834; note: % is set by controls: 0 for no effect and ±100 for the full control effect
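Two-generation exposure (96 h) targets delayed-death phenotype. Reporter parasites carrying integrated firefly luciferase, in red cells at 2% hematocrit and 0.05% parasitemia final, kept at 37 C, 5% CO2; luminescence loss indicates inhibition.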
Vaccinia Venus – inhibitors of vaccinia virus (Venus reporter); actives 0.46% (n = 330,000); Vaccinia virus Venus reporter expression, fluorescence; Potency, µM (doses to about 36.5 µM), for inactives: at the top dose activity change, negative = inhibition, hits mostly inhibitors; calls by dose curve; tested in A549 cells; note: % is set by controls: 0 for no effect and ±100 for the full control effect; nearly all actives have a fitted effect of over 30% in size
HCV inh – blocks hepatitis C virus; Huh7.5.1 HCVcc-Cre infection, luciferase reporter, 44 h; Potency, µM (doses to about 41.8 µM), for the others: at the top dose activity change, negative = inhibition, usual class: inhibitors; actives 3.4% (n = 340,000); AID 651820; note: % is set by controls: 0 for no effect and ±100 for the full control effect
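Cells seeded at 1,000/well and cultured 4 h, then compounds added followed by HCVcc-Cre virus (~0.5 moi). After 44 h further culture, luciferase substrate was added, plates held 15 min at room temperature, and luminescence read for 15 sec.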
Vaccinia mCherry – inhibitors of vaccinia virus infection (mCherry reporter signal); actives 0.63% (n = 310,000); AID 720579; Potency, µM (top dose mostly 36.5 µM), for the others: top-dose activity change, negative = inhibition, most hits filed as inhibitors; Vaccinia virus mCherry reporter infection, fluorescence; calls by dose curve; tested in A549 cells; note: % is set by controls: 0 for no effect and ±100 for the full control effect; nearly all actives have a fitted effect of over 35% in size
NS1 function inh – inhibitors of influenza NS1 protein function; Potency, µM (series often up to 46.1 µM), for inactives: at the highest dose activity, positive = more growth; actives 0.4% (n = 270,000); calls by dose curve; note: actives are rising curves; nearly all actives have a fitted effect of over 50% in size
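Read-out: OD600 growth recovery of NS1-expressing budding yeast. Cells grown overnight at 30C in -URA glucose medium, washed, resuspended and diluted 1:100 in 2% galactose assay medium, pH 6.0. Same strain lacking NS1 served as positive control.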
An asterisk follows results filed as active; i = inactive; ? = inconclusive; nt = no result given; ! = not confirmed by another sample. Unless noted, calls come from the whole dose curve; as a rule, active = well fitted inhibition curve with a large enough effect; inconclusive = small, poorly fitted or top-dose-only effect, or another doubt; inactive = no such curve, though single readings can be large or run the other way. Potency is the fitted concentration of half-maximal effect.

SMILES	Pf growth 48h	Pf growth 96h	Vaccinia Venus	HCV inh	Vaccinia mCherry	NS1 function inh
Cc1cccc(CN2CCCC(C(=O)c3ccc(C(F)(F)F)cc3)C2)n1 (stereo not drawn)	2.3µM*	12µM*	-14%	?	-13%	-8%
Cc1ccc(NCc2nnc3n2CCCCC3)cc1	78%	?	-16%	16%	-13%	4%
COc1ccc(C)cc1NC(=O)CCNS(=O)(=O)c1cccc2nonc12	0%	21%	-4%	-9%	-22%	-5%
COc1ccc2sc(-c3ccc(N(C)C)cc3)c(C#CCCO)c2c1	?	?	?	1.4µM*	?	nt
COc1cc(NC(=O)CCCNC(=O)c2ccc(Cl)cc2)cc(OC)c1OC	4%	-12%	nt	-9%	nt	-4%
C/C(=N/O)c1c(O)c(C)c(-c2ccccc2)n(-c2ccccc2)c1=O	-6%	-3%	-16%	28%	-1%	15%
Cc1cnc(C)c(-c2cccc3c2OC(CNC(=O)C2(c4ccc(Cl)cc4)CC2)C3)n1 (stereo not drawn)	nt	nt	-5%	nt	-10%	nt
CCOc1cc(CN2CCN(C(=O)Cc3ccccc3)CC2)ccc1OC	0%	?	nt	-1%	nt	-7%
Cc1ccc(-c2nn(-c3ccccc3)cc2/C=C(\C#N)c2cccc(C#N)c2)o1	12µM*	nt	-4%	?	-11%	2%
Cc1c(S(=O)(=O)N2CCN(c3ccccc3)CC2)c(=O)n(C)c(=O)n1C	224%	28%	-19%	8%	-26%	-60%
CCCCn1c(=N)n(CCOc2ccc(C)cc2)c2ccccc21	7.4µM*	14%	?	8%	14µM*	-16%
COC(=O)C1=C(c2ccc(OCc3ccccc3)cc2)C[C@@H]2CC[C@H]1N2C(=O)NCc1cccc(C(F)(F)F)c1	4.1µM*	1.9µM*	?	13µM*	-19%	nt
CCN1/C(=C/C(C)=C/c2sc3ccccc3[n+]2CC)Sc2ccccc21	?	?	i	1µM*	i	10%
Cn1c(SCC(=O)NC2CCCC2)nnc1-c1ccco1	15%	1%	3%	17%	16%	5%
CCCn1c(=S)[nH]c2cc(OC)c(OC)cc2c1=O	-17%	-18%	nt	-18%	nt	-11%
CCCN(CCC)c1nc(C#N)nc(N(CCC)CCC)n1	12µM*	8.3µM*	-11%	?	20%	nt
COc1ccccc1OCCn1cc(C(=O)C(C)C)c2ccccc21	?	0%	-19%	?	-1%	8%
CCOC(=O)c1oc2ccc(Br)cc2c1NC(=O)CN1CCN(C)CC1	?	133%	-6%	10µM*	nt	-5%
COc1ccc(C2N(S(=O)(=O)c3ccccc3)CCN2S(=O)(=O)c2ccc(C)cc2)cc1 (stereo not drawn)	nt	9.3µM*	nt	-16%	nt	13%
Cc1ccc(N(CC(=O)NCCc2ccc(Cl)cc2)S(=O)(=O)c2c(C)noc2C)cc1	-5%	2.3µM*	-27%	-8%	-11%	-6%
CN(CC(=O)Nc1cccc(F)c1)C(=O)c1cc(-c2ccccc2)nc2ccccc12	?	?	?	?	-26%	nt
CN(C)[C@@H]1C(=O)C(C(N)=O)=C(O)[C@@]2(O)C(=O)C3=C(O)c4c(O)cccc4[C@@](C)(O)C3[C@H](O)C12 (stereo partly drawn)	15µM*!	12µM*!	-3%	35%	-6%	nt
CCc1nc2c(cnn2-c2ccc(F)cc2)c(=O)n1-c1ccc(N2CCC(C)CC2)cc1	nt	3.3µM*	?	0%	?	3%
Cc1nc(C(=O)Nc2cc(F)cc(Cl)c2)sc1C1(C)CC(c2ccccc2)=NO1 (stereo not drawn)	nt	nt	?	14µM*	-14%	nt
CC[n+]1ccccc1/C=C/c1ccc(N(C)C)cc1	2.9µM*	-16%	nt	4.5µM*	nt	nt
CC(NC(=O)Nc1ccc(Cl)cc1)C1CCCO1 (stereo not drawn)	73%	?	-4%	1%	i	4%
CNC(=S)NNC(=O)c1sccc1OCc1ccc(C)cc1	37%	23%	nt	7%	nt	9%
O=C(COc1ccccc1)N1CCN(c2ccc([N+](=O)[O-])c(N3CCCCC3)c2)CC1	?	?	-12%	7.1µM*	-13%	-2%
COc1cccc(OCCCN2CCN(S(=O)(=O)c3ccc(NC(C)=O)cc3)CC2)c1	nt	?	nt	13µM*	nt	-2%
COc1ccccc1C(=O)NC(=O)Nc1ccc(-n2nc(C(F)(F)F)cc2C(F)(F)F)cc1	nt	nt	-22%	nt	-22%	nt

Screening data (PubChem)
